Screening results (PubChem)
A selection: hits, their analogues and other compounds. The true share with any hit is near 21%.
DT40 TDP1 CPT = qHTS for Inhibitors of human tyrosyl-DNA phosphodiesterase 1 (TDP1): qHTS in cells in presence of CPT. chicken DT40 Tdp1-/-;hTDP1 cells + 20 nM CPT, ATP luminescence, 48 h. Potency, µM (doses to about 46.2 µM), inactives show at the top dose activity change, negative = growth inhibition, hits mostly inhibitors. hit rate 12% among 420,000. AID 686979, 2013; note: potency is the fitted concentration of half-maximal effect; nearly all actives have a fitted effect of over 55% in size
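Chicken DT40 Tdp1-/- cells complemented with human TDP1, 400 cells/well, exposed to compounds plus 20 nM camptothecin for at least 48 h at 37 C; viability read as ATP content by CellTiter-Glo luminescence.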
ELG1 repair inh = qHTS screen for small molecules that inhibit ELG1-dependent DNA repair in human embryonic kidney (HEK293T) cells expressing luciferase-tagged ELG1; HEK293T ELG1-luciferase reporter, luminescence, 16 h; DNA damage induced by 5-fluorouridine; Potency, µM (top dose mostly 46.1 µM), inactives show at the highest dose activity change, negative = inhibition, actives largely listed as inhibitors; hit rate 2.3% among 330,000; note: potency is the fitted concentration of half-maximal effect; nearly all actives have a fitted effect of over 55% in size
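DMSO vehicle served as the neutral condition. Each well held 2,000 cells given 5-fluorouridine plus compound; after 16 hr at 37 °C/5% CO2, ONE-Glo was added and luciferase measured 30 min later.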
DT40 TDP1 no CPT = qHTS for Inhibitors of human tyrosyl-DNA phosphodiesterase 1 (TDP1): qHTS in cells in absence of CPT; DT40 Tdp1-/- hTDP1 cells, no CPT, ATP luminescence, 48 h; Potency, µM (highest dose often 46.2 µM), inactives show at the top dose activity change, negative = growth inhibition, most hits filed as inhibitors; hit rate 15% among 420,000; note: potency is the fitted concentration of half-maximal effect; nearly all actives have a fitted effect of over 55% in size
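Readout: luminescence from CellTiter-Glo after 30 min in the dark at RT. Cells: DT40 Tdp1-/- with stable hTDP1, 400/well. Exposure: compounds alone, ≥48 hr, 37 °C.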
VP16 counter = VP16 counterscreen qHTS for inhibitors of ROR gamma transcriptional activity; Drosophila S2 Gal4-VP16 UAS-luciferase, luminescence, 20 h; Potency, µM (titrated, usually from 53.6 µM), for inactives: top-dose activity, negative = inhibition, hits mostly inhibitors; hit rate 3.5% among 310,000; AID 2546, 2010;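 note: Gal4-VP16 expression switched on by copper sulfate through the metallothionein promoter; potency is the fitted concentration of half-maximal effect; nearly all actives have a fitted effect of over 50% in size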
IL1B secr inh = qHTS for Inhibitors of Inflammasome Signaling: IL-1-beta AlphaLISA Primary Screen | THP-1 LPS/ATP IL-1B secretion, AlphaLISA, 16 h; hits give low values | activity change, % at 57.5 µM | hit rate 4.7% among 360,000; in the data active = activity change below about -50%; inconclusive = mostly about -30% to -49%
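THP-1 cells pretreated 1 hr with compounds (up to 57.5 uM final), then stimulated with LPS (250 ng/mL final) plus ATP (1.25 mM final); secreted IL-1B measured by AlphaLISA after 16 hr, decreased signal indicating inhibition.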
RORgamma inh = qHTS for inhibitors of ROR gamma transcriptional activity; Nuclear receptor ROR-gamma (Mus musculus), P51450; Drosophila S2 Gal4-RORgamma UAS-luciferase reporter, 20 h; Potency, µM (titrated, usually from 53.6 µM), for the others: at the top dose activity change, negative = inhibition, actives largely listed as inhibitors; hit rate 5.4% among 310,000; AID 2551, 2010; note: potency is the fitted concentration of half-maximal effect; nearly all actives have a fitted effect of over 60% in size
Target sequence (P51450 whole entry, looked up, the tested form may be a part): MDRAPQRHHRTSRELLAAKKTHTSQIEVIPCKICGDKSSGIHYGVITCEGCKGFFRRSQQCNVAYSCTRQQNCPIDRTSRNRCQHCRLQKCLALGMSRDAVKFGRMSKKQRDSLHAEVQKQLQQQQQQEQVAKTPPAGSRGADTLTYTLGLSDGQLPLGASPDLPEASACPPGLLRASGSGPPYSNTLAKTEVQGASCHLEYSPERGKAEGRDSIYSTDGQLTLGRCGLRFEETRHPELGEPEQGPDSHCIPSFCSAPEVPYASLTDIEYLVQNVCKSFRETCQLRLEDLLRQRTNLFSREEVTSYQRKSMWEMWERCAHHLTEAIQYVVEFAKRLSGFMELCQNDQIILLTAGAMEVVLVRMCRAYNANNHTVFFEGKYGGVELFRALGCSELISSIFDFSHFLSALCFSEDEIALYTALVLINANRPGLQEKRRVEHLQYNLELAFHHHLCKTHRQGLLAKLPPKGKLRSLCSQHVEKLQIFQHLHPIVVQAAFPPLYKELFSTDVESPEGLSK
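Read-out: Photinus luciferase luminescence; inhibitors lower reporter signal. Insect Schneider cells with Gal4-ROR gamma fusion under metallothionein promoter, UAS reporter; 700 uM final copper sulfate induction, 20 hr, ambient temperature.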
* marks the source's active call; other numbers are inactive results; [ ] = another dose, or the depositor's remark. Unless noted, calls come from the whole dose curve; as a rule, active = well fitted curve in the direction sought with a large enough effect; inconclusive = small, poorly fitted or top-dose-only effect, or another doubt; inactive = no such curve, though single readings can be large; an effect the other way counts as inactive or inconclusive. % is set by controls: 0 for no effect and ±100 for the full control effect.

`O=C(N/N=C\c1ccccc1OCc1ccccc1)c1ccco1` gave DT40 TDP1 CPT -18.4%, ELG1 repair inh 16.9%, DT40 TDP1 no CPT -20.4%, VP16 counter 7.5%, IL1B secr inh -3.0 and RORgamma inh -28.2%[10 µM].
N#CC1=C2SCN(C3CCCCC3)CN2C(=O)CC1c1ccc(F)cc1 (stereo unspecified) was read as DT40 TDP1 CPT inconclusive and DT40 TDP1 no CPT 16.4µM*.
`CC(=O)Nc1ccc(NC(=O)CCc2c(C)nc3c(c(C)nn3-c3ccc(C)cc3)c2C)cc1` gave DT40 TDP1 CPT 14.6µM* and DT40 TDP1 no CPT inconclusive.
`CCCCCOc1ccc(/C=C/C(=O)Nc2sc3c(c2C(=O)OCC)CCC3)cc1OC` gave DT40 TDP1 CPT -5.4% and DT40 TDP1 no CPT inconclusive.
`c1ccc(Cc2c(-c3ccccc3)nc3c4ccccc4ccn23)cc1` gave DT40 TDP1 CPT inconclusive, DT40 TDP1 no CPT inconclusive and IL1B secr inh 39.6.
Screening COc1cccc(OCCOc2c(OC)cccc2OC)c1 returned DT40 TDP1 CPT -27.3%, ELG1 repair inh 6.4%, DT40 TDP1 no CPT inconclusive, VP16 counter 16.4%, IL1B secr inh -59.7* and RORgamma inh 10.3%.
For Cc1ccc2c(C)nc(Nc3nc(CSc4nnc(C)s4)cc(=O)[nH]3)nc2c1 the results were DT40 TDP1 CPT 11.2µM*, ELG1 repair inh inconclusive, DT40 TDP1 no CPT 20µM*, VP16 counter inconclusive, IL1B secr inh inconclusive and RORgamma inh inconclusive.
Screening CN1CCN(c2nc(-c3cccs3)cc(C(F)(F)F)n2)CC1 returned DT40 TDP1 CPT inconclusive, ELG1 repair inh 10.4%, DT40 TDP1 no CPT inconclusive, VP16 counter -11.7%, IL1B secr inh inconclusive and RORgamma inh -16.4%.
Screening COc1cc(OC)c(NC(=O)Cn2c(=O)c(C(F)(F)F)nc3ccccc32)cc1Cl returned DT40 TDP1 CPT 7.0% and DT40 TDP1 no CPT -2.4%.
CCOC(=O)c1c(NC(=O)COc2ccc(OC)cc2)sc(C(=O)N(CC)CC)c1C was read as DT40 TDP1 CPT inconclusive and DT40 TDP1 no CPT 7.31µM*.
Screening COc1cc(NC(=O)c2ccc([N+](=O)[O-])o2)ccc1NC(=O)c1ccco1 returned DT40 TDP1 CPT 0.651µM*, ELG1 repair inh -3.3%, DT40 TDP1 no CPT 0.92µM*, VP16 counter inconclusive, IL1B secr inh -26.7 and RORgamma inh inconclusive.
For Cc1ccccc1OCC(O)Cn1c(Br)nc2c1c(=O)n(C)c(=O)n2C (stereo unspecified) the results were DT40 TDP1 CPT inconclusive, ELG1 repair inh inconclusive, DT40 TDP1 no CPT inconclusive, VP16 counter -18.7%, IL1B secr inh 48.6 and RORgamma inh 39.3%.
Screening O=C(NC(=S)Nc1ccc(S(=O)(=O)N2CCCC2)cc1)C1CC1 returned DT40 TDP1 CPT inconclusive, ELG1 repair inh inconclusive, DT40 TDP1 no CPT inconclusive, VP16 counter -1.4%, IL1B secr inh -26.3 and RORgamma inh 10µM*.
`CCOC(=O)c1cc2c(=O)n3ccccc3nc2n(CC2CCCO2)c1=NC(C)=O` (stereo unspecified) gave DT40 TDP1 CPT -4.4%, ELG1 repair inh -28.4%, DT40 TDP1 no CPT -24.3%, VP16 counter -0.3%, IL1B secr inh -13.4 and RORgamma inh inconclusive.
Screening CN(C)C(=O)c1ccc(-c2cncnc2Nc2ccc(F)cc2)cc1 returned DT40 TDP1 CPT -4.1%, DT40 TDP1 no CPT 7.6%, VP16 counter -6.0% and RORgamma inh 34.7%.
CCCSc1nc2c(cnn2-c2ccc(C)c(C)c2)c(=O)[nH]1 was read as DT40 TDP1 CPT -4.2%, ELG1 repair inh 14.8%, DT40 TDP1 no CPT 0.8%, VP16 counter -2.4%, IL1B secr inh -9.5 and RORgamma inh -26.9%.
COc1cc(OC)cc(-c2oc(=O)c3cc(OC)c(OC)cc3c2C#CCCCO)c1 was read as DT40 TDP1 CPT inconclusive, ELG1 repair inh inconclusive, DT40 TDP1 no CPT inconclusive and IL1B secr inh 13.0.
